Experimental data from ChEMBL document CHEMBL3433997, “St. Jude Leishmania screening dataset” (2016).

Legend:
Format in all cases: functional
[1] = target: Solute carrier family 2, facilitated glucose transporter member 1 (Homo sapiens) (UniProt P11166); assay: ST_JUDE_LEISH: Cytotoxicity at 2uM final concentration against transgenic Leishmania Mexicana promastigotes LmGLUT1 that are glucose transport deficient and complemented with the human glucose transporter GLUT1. Activity is measured by DNA content using SYBR green in vitro
[2] = target: Hexose transporter 1 (Plasmodium falciparum) (UniProt O97467); assay: ST_JUDE_LEISH: Cytotoxicity at 2uM final concentration against transgenic Leishmania Mexicana promastigotes LmPfHT that are glucose transport deficient and complemented with the Plasmodium falciparum hexose transporter. Activity is measured by DNA content using SYBR green in vitro
[3] = target: Glucose transporter (Leishmania mexicana) (UniProt O61059); assay: ST_JUDE_LEISH: Cytotoxicity at 2uM final concentration against transgenic Leishmania Mexicana promastigotes LmGT2 that are glucose transport deficient and complemented with the L. Mexicana glucose transporter 2. Activity is measured by DNA content using SYBR green in vitro

Solute carrier family 2, facilitated glucose transporter member 1 (Homo sapiens), sequence (P11166 whole entry): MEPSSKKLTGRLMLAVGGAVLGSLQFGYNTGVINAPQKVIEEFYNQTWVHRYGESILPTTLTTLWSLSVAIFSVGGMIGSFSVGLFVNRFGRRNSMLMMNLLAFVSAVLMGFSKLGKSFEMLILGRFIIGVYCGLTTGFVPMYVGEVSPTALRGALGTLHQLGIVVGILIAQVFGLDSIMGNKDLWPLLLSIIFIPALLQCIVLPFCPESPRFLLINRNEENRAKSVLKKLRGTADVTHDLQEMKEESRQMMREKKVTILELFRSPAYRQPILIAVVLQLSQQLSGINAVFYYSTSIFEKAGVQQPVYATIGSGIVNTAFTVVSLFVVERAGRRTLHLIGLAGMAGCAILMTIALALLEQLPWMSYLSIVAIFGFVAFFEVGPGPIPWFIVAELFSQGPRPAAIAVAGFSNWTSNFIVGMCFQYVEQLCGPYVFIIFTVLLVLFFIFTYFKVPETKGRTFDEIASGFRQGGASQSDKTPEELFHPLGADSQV

SMILES | inhibition [1] [%] | inhibition [2] [%] | inhibition [3] [%]
CCN(CC)CCCC(C)Nc1nc(C=Cc2ccc(Br)cc2)nc2cc(Cl)ccc12 (stereo not drawn) | 11 | 9.25 | 10.2
COC(=O)Cn1c2ccccc2c2c(N)c(C(=O)OC)c(C)nc21 | 0.93 | 0.97 | -0.45
CO/C(=C\C=C\c1cc2cc(Cl)c(Cl)cc2[nH]1)C(=O)NCCCN1CCCC[C@@H]1C | 3.54 | 2.51 | -0.72
C=CCOc1cc(Cc2cnc(N)nc2N)cc(OC)c1OC | 1.5 | -3.15 | -1.97
O=C(NC1CC1)c1ccc(N2CCC(Oc3ccc(F)cc3)CC2)nc1 | 2.46 | 1.1 | 1.42
COc1cc2c(cc1C(F)(F)F)N(C(=O)Nc1cc(F)c(F)c(-c3cccnc3)c1)CC2 | 10.1 | 1.42 | -4.39
CCCN1CCC(c2c[nH]c3ccc(NC(=O)Nc4cccc(Cl)c4Cl)cc23)CC1 | 3.84 | 2.45 | 4.47
Nc1nc(NCC2CCC(CNS(=O)(=O)c3cccc4ccccc34)CC2)nc2ccccc12 (stereo not drawn) | 7.11 | 3.12 | 1.21
COc1cc2nc(N3CCC(CNC(=O)c4ccc(-c5ccc(C(=O)N(C)C)cc5OCCO)cc4)CC3)nc(N)c2cc1OC | -1.09 | 2.24 | 1.27
COC(=O)CCCOc1cc(Cc2cnc(N)nc2N)cc(OC)c1OC | 7.51 | 6.32 | 9.19
COc1ccc(NC(=O)Nc2ccc(-c3ccc(-c4nc5cccc(C)c5[nH]4)s3)cc2)cc1 | 4.04 | 4.64 | 3.71
CC1(C)C(=O)Nc2ccccc2N1C(=O)CN1CCN(c2ccccc2O)CC1 | 0.51 | -0.55 | -3.82
Cc1ccc(Oc2cnn(C)c(=O)c2Nc2cccc(C(=O)NCCc3ccccn3)c2)c(C)c1 | 4.16 | 4.25 | 3.26
O=C(CCCCCNC(=O)c1ccc(O)c(-c2ccc(Cl)c(Cl)c2)c1)NC1CCCc2ccccc21 (stereo not drawn) | 2.15 | 2.14 | 2.15
COc1ccc(Nc2nccc(NCCNC(=O)Nc3ccccc3F)n2)cc1 | 2.23 | 3.75 | -0.4
Cc1cc2nc(-c3ccc(C(=O)NC4CCN(Cc5ccccc5)CC4)s3)[nH]c2cc1C | 2.92 | 2.77 | 2.98
COc1cc(C(=O)NC2CC(C)(C)N(C)C(C)(C)C2)ccc1-c1nc2cc(Cl)c(Cl)cc2[nH]1 | -0.5 | 1.21 | 3.3
CCN(CC)C(=S)N/N=C1/C(=O)Nc2c(C)cccc21 | 6.57 | 4.85 | 1.52

SMILES | inhibition [1] [%] | inhibition [2] [%] | inhibition [3] [%]
Cc1ccc(-c2nc(N3CCN(C(=O)c4ccco4)CC3)c3ccccc3n2)cc1 | 2.55 | 0.57 | 0.1
CC1CC(C)CN(S(=O)(=O)c2cc(C(=O)Nc3cccc([N+](=O)[O-])c3)ccc2Br)C1 (stereo not drawn) | 7.03 | 7.57 | 5.14
Cc1ccccc1C1CCN(c2ncc(C(=O)Nc3ccccc3)cc2Cl)CC1 | 0.8 | 0.4 | -6.29
COc1cccc2cc(C(=O)N[C@@H](CC(C)C)C(=O)N[C@H](C=NNC(=O)OC(C)(C)C)Cc3ccccc3)oc12 | 7.26 | 6.28 | 4.09
CC(=O)c1cc(N2CCOCC2)ccc1N | 2.03 | 1.08 | 2.38
CCOc1c(C)cc(C(F)(F)F)cc1CNCCCNc1cc(=O)c2ccccc2[nH]1 | 5.27 | 5.03 | 5.79
O=C(/C=C/c1ccc(Cl)c(Cl)c1)NCCCCCN1CCC(NC(=O)NC2CCCCC2)CC1 | 1.02 | 0.4 | 1.22
Cc1cc(OCCCn2ccnc2)ccc1-c1csc(/N=C(\N)NCc2ccccc2)n1 | 8.57 | 5.79 | 6.56
C=Cc1c(C2CCN(CCCCNC(=O)c3ccc(-c4ccc(C#N)cc4)cc3)CC2)ccc2c1CCCC2 | 1.77 | 4.14 | 1.54
Cc1ccc(NC(=O)c2ccc(-c3cc4cc(Cl)c(Cl)cc4[nH]3)cc2)cc1OCCN1CCCC1 | -0.06 | -0.67 | 0.15
OCCN1CCN(Cc2ccc(-c3cccc(-c4nc5cc(C(F)(F)F)ccc5[nH]4)c3)cc2)CC1 | 7.65 | 7.08 | 7.33
O=c1nc(NCCCNCc2cc3c(Cl)cc(Cl)cc3[nH]2)[nH]c2ccsc12 | 81.4 | 96.7 | 83.9
CCN(CCCN1CCCCC1)c1cc(C)nc(Nc2ccc(C(C)C)cc2)n1 | -0.68 | 1.56 | 2.4
COc1ccc(OC)c2c1CCN(CCN1CCC(C(=O)Nc3ccc(C(=O)Nc4ccc(Cl)cc4)cc3)CC1)C2 | 1.55 | 0.47 | 0.22
O=c1cc(NCCCNCc2ccc(C(F)(F)F)cc2F)[nH]c2ccccc12 | 2.19 | 0.29 | -0.34
O=C(Nc1cccc(CN2CCCN(Cc3ccc(O)cc3)CC2)c1)c1ccc2ccccc2c1 | 4.27 | 4.08 | 3.93
COc1ccc(NC(=O)Nc2ccc(Nc3nc(C)cc(N4CCCC4)n3)cc2)cc1 | 4.49 | 3.69 | 1.68
Cc1cccc2nc(-c3cccc(-c4cccc(NC(=O)COc5ccccc5C(N)=O)c4)c3)[nH]c12 | -0.32 | 3.3 | 2.14
